# Inconclusive results are not listed. Where a call stands in place of a potency, no number is given. Values without a mark were called inactive. Calls of active or inactive are those of the source. Unless noted, calls follow the shape of the dose curve; as a rule, active = well fitted curve in the direction sought with a large enough effect; inconclusive = small, poorly fitted or top-dose-only effect, or another doubt; inactive = no such curve, though single readings can be large; an effect the other way counts as inactive or inconclusive.
# Assays:
# [1] = biological target: Cellular tumor antigen p53 (Homo sapiens) (UniProt P04637); test: Primary qHTS for small molecule compounds that upregulate eGFP-tagged delta133p53alpha (in C-terminal) cells. (AID 2060324); also: potency is read from the fitted curve at half-maximal effect
# Method in brief: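 Doxycycline (100 ng/ml, 24 h) first induced the eGFP fusion in NCI-H358 C-terminal-tag cells. Washed-out cells then received titrated compounds for 24 h at 37 °C before paraformaldehyde fixation, Hoechst staining and cytometric GFP quantification.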
# [2] = biological target: Aldehyde dehydrogenase, mitochondrial (Homo sapiens) (UniProt P05091); test: qHTS for Inhibitors of the Aldehyde Dehydrogenase Family (ALDH2) Validation screens (AID 2061302; active = well fitted inhibition curve with a large enough effect; title and protocol of this record describe different tests; also: potency is read from the fitted curve at half-maximal effect)
# [3] = biological target: Retinaldehyde dehydrogenase 3 (Homo sapiens) (UniProt P47895); test: qHTS for Inhibitors of the Aldehyde Dehydrogenase Family (ALDH1A3) Validation screen (AID 2061312); also: nearly all actives have a fitted effect of over 45% in size
# [4] = qHTS for Inhibitors of the Aldehyde Dehydrogenase Family (ALDH1A2, ALDH1A3, ALDH2, ALDH3A1) (AID 2061307); also: nearly all actives have a fitted effect of over 50% in size
# [5] = biological target: Retinaldehyde dehydrogenase 3 (Homo sapiens) (UniProt P47895); test: qHTS for Inhibitors of the Aldehyde Dehydrogenase Family (ALDH1A3) Confirmatory screens (AID 2061311); also: nearly all actives have a fitted effect of over 60% in size; also: potency is read from the fitted curve at half-maximal effect
# [6] = biological target: Retinal dehydrogenase 2 (Homo sapiens) (UniProt O94788); test: qHTS for Inhibitors of the Aldehyde Dehydrogenase Family (ALDH1A2) Confirmation screens (AID 2061314); also: nearly all actives have a fitted effect of over 65% in size; also: potency is read from the fitted curve at half-maximal effect
# [7] = biological target: Aldehyde dehydrogenase, mitochondrial (Homo sapiens) (UniProt P05091); test: qHTS for Inhibitors of the Aldehyde Dehydrogenase Family (ALDH2) Primary screen (AID 2061308); also: nearly all actives have a fitted effect of over 55% in size
# [8] = biological target: Retinaldehyde dehydrogenase 3 (Homo sapiens) (UniProt P47895); test: qHTS for Inhibitors of the Aldehyde Dehydrogenase Family (ALDH1A3) Primary screen (AID 2061315)
# [9] = BET inhibitor-based combinations targeting novel dependencies in MECOM-rearranged (r) AML: SET-2 cell line (AID 2202231); settings: SET-2 AML cells viability, CellTiter-Glo luminescence, 48 h; viability: active compounds read low, concentration not given here; also: nearly all actives have a fitted effect of over 35% in size; also: potency is read from the fitted curve at half-maximal effect
# Method in brief: (§1)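 A 48 hr incubation preceded viability reading by CellTiter-Glo, with 15 min room-temperature development. Dose series had 11 points; normalization used DMSO and empty wells; AUC was computed and mean-centered per line as Z-AUC.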
# [10] = BET inhibitor-based combinations targeting novel dependencies in MECOM-rearranged (r) AML: OCI-AML3 cell line (AID 2202232); settings: Potency: OCI-AML3 viability; also: nearly all actives have a fitted effect of over 35% in size; also: potency is read from the fitted curve at half-maximal effect
# Method in brief: as §1
# [11] = BET inhibitor-based combinations targeting novel dependencies in MECOM-rearranged (r) AML: MV-4-11 cell line (AID 2202233); also: nearly all actives have a fitted effect of over 45% in size; also: potency is read from the fitted curve at half-maximal effect
# Method in brief: (§2)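 Each compound is tested in an 11-point concentration series against 500 seeded cells/well for 48 hr. The luminescent viability signal is normalized to DMSO and blank wells, then reduced to AUC and a cell-line-centred Z-AUC.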
# [12] = BET inhibitor-based combinations targeting novel dependencies in MECOM-rearranged (r) AML: HNT-34 cell line (AID 2202234); also: nearly all actives have a fitted effect of over 35% in size; also: potency is read from the fitted curve at half-maximal effect
# Method in brief: as §2
# [13] = BET inhibitor-based combinations targeting novel dependencies in MECOM-rearranged (r) AML: AML-191 cell line (AID 2202236; also: nearly all actives have a fitted effect of over 35% in size; also: potency is read from the fitted curve at half-maximal effect)
# Method in brief: as §1
# [14] = BET inhibitor-based combinations targeting novel dependencies in MECOM-rearranged (r) AML: AML-194 cell line (AID 2202237; also: nearly all actives have a fitted effect of over 40% in size)
# Method in brief: as §1
# [15] = BET inhibitor-based combinations targeting novel dependencies in MECOM-rearranged (r) AML: UCSD-AML1 cell line (AID 2202235); also: potency is read from the fitted curve at half-maximal effect; nearly all actives have a fitted effect of over 40% in size
# Method in brief: as §2
# [16] = biological target: Aldehyde dehydrogenase, mitochondrial (Homo sapiens) (UniProt P05091); test: qHTS for Inhibitors of the Aldehyde Dehydrogenase Family (ALDH2) Confirmatory screens (AID 2061303; active = well fitted inhibition curve with a large enough effect; title and protocol of this record describe different tests; also: nearly all actives have a fitted effect of over 45% in size)
# [17] = biological target: Aldehyde dehydrogenase 1A1 (Homo sapiens) (UniProt P00352); test: qHTS for Inhibitors of the Aldehyde Dehydrogenase Family (ALDH1A1) Confirmatory screens (AID 2061316); also: nearly all actives have a fitted effect of over 65% in size
# Cellular tumor antigen p53 (Homo sapiens), sequence (P04637 whole entry, looked up, the tested form may be a part): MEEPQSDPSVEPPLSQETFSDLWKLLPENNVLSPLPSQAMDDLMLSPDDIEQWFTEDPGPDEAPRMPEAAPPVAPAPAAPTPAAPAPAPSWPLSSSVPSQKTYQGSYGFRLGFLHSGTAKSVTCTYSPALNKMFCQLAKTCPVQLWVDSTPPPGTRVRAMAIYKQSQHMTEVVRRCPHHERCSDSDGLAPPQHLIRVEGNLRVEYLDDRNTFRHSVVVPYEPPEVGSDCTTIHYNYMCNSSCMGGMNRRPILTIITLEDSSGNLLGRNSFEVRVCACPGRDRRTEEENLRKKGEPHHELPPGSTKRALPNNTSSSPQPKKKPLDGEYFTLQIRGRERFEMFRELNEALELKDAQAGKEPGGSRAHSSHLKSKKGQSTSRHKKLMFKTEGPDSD
smiles,measurement,setting,value
NC(N)=NOCCC(N)C(=O)O (stereo unspecified),Potency,[1],inactive
same,Potency,[2],inactive
same,Potency,[3],inactive
C=C(C)[C@H]1CN[C@H](C(=O)O)[C@H]1CC(=O)O,Potency,[2],inactive
same,Potency,[3],inactive
NNC(N)=O,Potency,[2],inactive
Ic1ccccc1CNC1C2CCN(CC2)C1C(c1ccccc1)c1ccccc1 (stereo unspecified),Potency,[2],inactive
same,Potency,[3],inactive
COc1ccc(C(CN(C)C)C2(O)CCCCC2)cc1 (stereo unspecified),Potency,[2],inactive
same,Potency,[3],inactive
Nc1ccncc1,Potency,[1],inactive
same,Potency,[2],inactive
same,Potency,[3],inactive
NC(N)=Nc1ccc2[nH]c3c(c2c1)C[C@@]1(O)[C@H]2Cc4ccc(O)c5c4[C@@]1(CCN2CC1CC1)[C@H]3O5,Potency,[2],inactive
C=CCN1CCC23c4c5ccc(O)c4O[C@H]2C(=O)CC[C@@]3(O)C1C5 (stereo partly specified),Potency,[2],inactive
same,Potency,[3],inactive
COc1ccc2[nH]cc(CCN)c2c1,Potency,[1],inactive
same,Potency,[2],inactive
same,Potency,[3],inactive
NC1CCc2cc(O)c(O)cc2C1 (stereo unspecified),Potency,[2],inactive
same,Potency,[4],inactive
same,Potency,[5],11.3 µM (active)
same,Potency,[6],inactive
CC(Cc1ccc(OCC(=O)O)cc1)NCC(O)c1cccc(Cl)c1 (stereo unspecified),Potency,[1],inactive
same,Potency,[2],inactive
same,Potency,[3],inactive
CCCCCCCCCCCCCC(=O)O[C@@H]1[C@@H](C)[C@@]2(O)[C@@H](C=C(CO)C[C@@]3(O)C(=O)C(C)=C[C@@H]23)C2C(C)(C)[C@@]21OC(C)=O (stereo partly specified),Potency,[2],inactive
same,Potency,[3],inactive
CC1=NN=C(c2ccc(N)cc2)c2cc3c(cc2C1)OCO3,Potency,[1],21.3 µM (active)
same,Potency,[2],8.91 µM (active)
CC(NC(C)(C)C)C(=O)c1cccc(Cl)c1 (stereo unspecified),Potency,[1],inactive
same,Potency,[2],inactive
same,Potency,[7],inactive
same,Potency,[3],inactive
same,Potency,[8],inactive
same,viability,[9],111%
same,Potency,[10],inactive
same,Potency,[11],inactive
same,Potency,[12],inactive
same,Potency,[13],inactive
same,Potency,[14],inactive
CS(=N)(=O)CC[C@H](N)C(=O)O (stereo partly specified),Potency,[1],inactive
same,Potency,[2],inactive
same,Potency,[3],inactive
c1ccc(C2CC2)c(OCC2=NCCN2)c1,Potency,[1],inactive
same,Potency,[2],inactive
same,Potency,[3],inactive
C[C@H](Cc1ccc2c(c1)OC(C(=O)O)(C(=O)O)O2)NC[C@H](O)c1cccc(Cl)c1,Potency,[2],inactive
same,Potency,[3],inactive
O=c1[nH]oc2c1CCNC2,Potency,[1],inactive
same,Potency,[2],inactive
same,Potency,[3],inactive
NCC(CC(=O)O)c1ccc(Cl)cc1 (stereo unspecified),Potency,[2],inactive
same,Potency,[3],inactive
CCCN1CCC[C@@H](c2cccc(O)c2)C1,Potency,[2],inactive
same,Potency,[3],inactive
CC(C)N(CCC(C(N)=O)(c1ccccc1)c1ccccn1)C(C)C (stereo unspecified),Potency,[2],inactive
same,Potency,[7],inactive
same,Potency,[3],inactive
same,Potency,[8],inactive
CC(N)Cc1c[nH]c2ccc(O)cc12 (stereo unspecified),Potency,[2],inactive
same,Potency,[3],inactive
COC(=O)[C@@H](N)CCCN=C(N)N[N+](=O)[O-],Potency,[1],inactive
same,Potency,[2],inactive
same,Potency,[3],inactive
same,viability,[9],109%
same,Potency,[10],inactive
same,Potency,[12],inactive
C[N+]1(C)CCc2cc3c(cc2[C@H]1[C@@H]1OC(=O)c2c1ccc1c2OCO1)OCO3,Potency,[2],inactive
same,Potency,[3],inactive
N[C@@H](Cn1oc(=O)[nH]c1=O)C(=O)O,Potency,[2],inactive
same,Potency,[3],inactive
COC(=O)C1=CCCN(C)C1,Potency,[2],inactive
same,Potency,[3],inactive
CCC1(C2=NCCN2)Cc2ccccc2O1 (stereo unspecified),Potency,[2],inactive
same,Potency,[3],inactive
Cc1c2ccncc2c(C)c2c1[nH]c1ccccc12,Potency,[1],30.1 µM (active)
same,Potency,[2],inactive
same,Potency,[3],inactive
C[C@@H]1O[C@@H](O[C@H]2C[C@@H](O)[C@]3(CO)[C@H]4[C@H](O)C[C@]5(C)[C@@H](C6=CC(=O)OC6)CC[C@]5(O)[C@@H]4CC[C@]3(O)C2)[C@H](O)[C@H](O)[C@H]1O,Potency,[2],inactive
same,Potency,[7],inactive
same,Potency,[3],inactive
same,Potency,[8],inactive
same,Potency,[9],0.0742 µM (active)
same,Potency,[10],0.0661 µM (active)
same,Potency,[11],0.118 µM (active)
same,Potency,[12],0.0934 µM (active)
same,Potency,[15],0.0833 µM (active)
same,Potency,[13],0.0833 µM (active)
CC(Cc1ccc(O)cc1)NCC(O)c1cc(O)cc(O)c1 (stereo unspecified),Potency,[2],inactive
same,Potency,[3],inactive
CN1CCC[C@@H]1Cc1c[nH]c2ccc(Nc3ncccc3[N+](=O)[O-])cc12,Potency,[2],inactive
same,Potency,[7],inactive
same,Potency,[3],inactive
same,Potency,[8],inactive
NCc1cc(=O)[nH]o1,Potency,[2],inactive
same,Potency,[3],inactive
CCOC(=O)c1ncn2c1[C@@H]1CCCN1C(=O)c1cc(OC)ccc1-2,Potency,[1],inactive
same,Potency,[16],inactive
same,Potency,[4],inactive
same,Potency,[5],inactive
same,Potency,[6],inactive
same,Potency,[17],inactive
CNc1ccc2oc(C[C@H]3O[C@@]4(CC[C@H]3C)O[C@H]([C@H](C)C(=O)c3ccc[nH]3)[C@H](C)C[C@H]4C)nc2c1C(=O)O,Potency,[2],inactive
same,Potency,[3],inactive
NN=C(N)N,Potency,[1],inactive
same,Potency,[2],inactive
same,Potency,[3],inactive
same,viability,[9],108%
same,Potency,[10],inactive
same,Potency,[11],inactive
same,Potency,[12],inactive
same,Potency,[13],inactive
same,Potency,[14],inactive
C[N+](C)(C)CC(=O)O,Potency,[2],inactive
Cc1cccc(C)c1NC1=NCCCS1,Potency,[2],inactive
same,Potency,[3],inactive
CCCCCn1c(C)c(C(=O)c2ccc(OC)c3ccccc23)c2ccccc21,Potency,[4],inactive
O=S(=O)(Nc1ccc(-c2ccccc2)cc1)c1ccc(NCc2cccc(Cl)c2O)cc1,Potency,[4],25.2 µM (active)
same,Potency,[6],25.2 µM (active)
same,Potency,[8],inactive
